Assay results published in PubChem BioAssay (Tox21).
Values joined by “and” are separate entries in the source; they are usually repeats but may differ in a detail not shown here. Equal values may be shown once. Inconclusive results are not listed. A call without a number means that no potency is given here. Some structures have more than one record in an assay (separate samples or runs), and their calls can disagree. Active and inactive are the calls of the source. Unless noted, the call rests on the fitted dose curve; in most records, active means well fitted curve in the direction sought with a large enough effect in the repeat runs; inconclusive means weak or mixed curves; inactive means no such curve, though single readings can be large; an effect the other way counts as inactive or inconclusive.

Assays:
[1] = qHTS assay to identify aromatase inhibitors - cell viability counter screen (AID 743084);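 further: cells stimulated with testosterone during compound exposure; nearly all actives have a fitted effect of over 55% in size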; further: potency means the concentration at half of the fitted maximal effect
[2] = target: Aryl hydrocarbon receptor (Homo sapiens) (UniProt P35869); assay: qHTS assay to identify small molecule that activate the aryl hydrocarbon receptor (AhR) signaling pathway (AID 743085); further: nearly all actives have a fitted effect of over 15% in size; further: potency means the concentration at half of the fitted maximal effect;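 on activation: HG2L7.5c1 human HepG2 liver cells with stably integrated DRE-driven firefly reporter; series mostly up to about 70 µM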
Method in brief: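 Luminescence read-out: ONE-Glo reagent, 30 min at room temperature, in HG2L7.5c1 HepG2 reporter cells treated 24 h at 37C. Viability was measured beforehand by CellTiter-Fluor fluorescence after 30 min at 37C.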

[3] = qHTS assay to identify small molecule that activate the aryl hydrocarbon receptor (AhR) signaling pathway - cell viability counter screen (AID 743086);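 further: HepG2 liver cells carrying the AhR DRE luciferase reporter; series mostly up to about 70 µM; nearly all actives have a fitted effect of over 45% in size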
Method in brief: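 HepG2-AhR-luc (HG2L7.5c1) cells, 4000/well, were preincubated 5 h at 37C, exposed to compound in qHTS format for 24 hr at 37C, then given CellTiter-Fluor for 30 min; viability was read as fluorescence in the reporter wells.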

[4] = target: Peroxisome proliferator-activated receptor gamma (Homo sapiens) (UniProt P37231); assay: qHTS assay to identify small molecule agonists of the peroxisome proliferator-activated receptor gamma (PPARg) signaling pathway (AID 743094; active means well fitted activation curve with a large enough effect in the signal ratio in the repeat runs, not every such curve was filed as active; the % refers to the signal ratio)
Method in brief: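 Fluorescence-based beta-lactamase readout in HEK293H PPARg UAS-bla cells after 17 h compound exposure (37C) and 1 h B/G FRET substrate incubation at room temperature.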

[5] = target: Peroxisome proliferator-activated receptor gamma (Homo sapiens) (UniProt P37231); assay: qHTS assay to identify small molecule antagonists of the peroxisome proliferator-activated receptor gamma (PPARg) signaling pathway (AID 743191; calls by dose curve; further: series mostly up to about 63 µM; nearly all actives have a fitted effect of over 30% in size)
Method in brief: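 GeneBLAzer PPARg UAS-bla HEK293H cells carrying a UAS-driven beta-lactamase reporter were plated at 3000 cells/well, preincubated 5 h at 37C, then given compound for 17 h at 37C; LiveBLAzer B/G FRET substrate was read after 1 h at room temperature.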

[6] = qHTS assay to identify small molecule antagonists of the peroxisome proliferator-activated receptor gamma (PPARg) signaling pathway - cell viability counter screen (AID 743194); further: nearly all actives have a fitted effect of over 55% in size
Method in brief: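 PPARg-UAS-bla HEK293H cells were plated, rested 5 h at 37 C, then treated with compounds plus rosiglitazone (50 nM final) for 17 h at 37 C; viability was then read by CellTiter-Glo luminescence after 30 min at room temperature.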

[7] = qHTS assay for small molecule agonists of the antioxidant response element (ARE) signaling pathway (AID 743202; active means well fitted activation curve with a large enough effect in the signal ratio in the repeat runs, not every such curve was filed as active; the % refers to the signal ratio; further: potency means the concentration at half of the fitted maximal effect)
Method in brief: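 Following a 16 h, 37 C exposure of reporter HepG2 cells (ARE-driven beta-lactamase, 2,000 cells/well) to compounds, FRET substrate was applied for 2 h at room temperature and fluorescence intensity recorded.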

[8] = qHTS assay for small molecule agonists of the antioxidant response element (ARE) signaling pathway - cell viability counter screen (AID 743203; calls by dose curve; further: nearly all actives have a fitted effect of over 55% in size)
Method in brief: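 Parallel cytotoxicity read-out for the ARE-bla screen: HepG2 reporter cells, 16 hrs with compounds, then CellTiter-Glo luminescence.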

[9] = qHTS assay for small molecule activators of the heat shock response signaling pathway - cell viability counter screen (AID 743209); further: nearly all actives have a fitted effect of over 50% in size
Method in brief: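 To flag cytotoxic compounds, HSE-bla HeLa cells plated at 1500 cells/well were dosed for 5 h at 37 C, followed by the reporter FRET read and then CellTiter-Glo, with luminescence recorded 30 min after reagent addition.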

[10] = qHTS assay to identify small molecule agonists of the peroxisome proliferator-activated receptor delta (PPARd) signaling pathway - cell viability counter screen (AID 743211); further: nearly all actives have a fitted effect of over 55% in size
Method in brief: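 Read-out: CellTiter-Glo luminescence, 30 min RT, measured in the same wells as the beta-lactamase reporter. Cells: GeneBLAzer PPAR delta UAS-bla HEK293H, 3000 cells/well, compound exposure 17 h at 37C.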

[11] = qHTS assay to identify small molecule antagonists of the peroxisome proliferator-activated receptor delta (PPARd) signaling pathway - cell viability counter screen (AID 743213); further: nearly all actives have a fitted effect of over 50% in size
Method in brief: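 CellTiter-Glo was added to PPARd-bla HEK293H wells following 17 h compound treatment in the presence of 300 nM L165041. Luminescence was recorded after 30 min at room temperature.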

[12] = qHTS assay to identify small molecule agonists of the farnesoid-X-receptor (FXR) signaling pathway - cell viability counter screen (AID 743218); further: nearly all actives have a fitted effect of over 45% in size
Method in brief: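 Same-well cytotoxicity check on FXR-UAS-bla HEK 293T cells: 5 h attachment, 16 h compound at 37 C, CellTiter-Glo luminescence read at room temperature after 30 min.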

[13] = qHTS assay to identify small molecule antagonists of the farnesoid-X-receptor (FXR) signaling pathway - cell viability counter screen (AID 743221; active means well fitted cell-killing curve with a large enough effect in the repeat runs, not every such curve was filed as active; further: nearly all actives have a fitted effect of over 50% in size)
Method in brief: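 HEK 293T FXR-bla cells, 5 h pre-incubation; compound + CDCA 50 uM final, 16 h, 37 C; beta-lactamase FRET read first, then CellTiter-Glo luminescence, 30 min RT.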

[14] = qHTS assay for small molecule activators of the heat shock response signaling pathway (AID 743210; active means well fitted activation curve with a large enough effect in the signal ratio in the repeat runs, with a control signal flat, not every such curve was filed as active; the % refers to the signal ratio; further: series mostly up to about 63 µM)
Method in brief: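 Heat shock element–beta-lactamase HeLa reporter cells; qHTS with compounds for 5 h at 37 C; detection by FRET substrate fluorescence after 2.5 h at RT.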

[15] = target: Peroxisome proliferator-activated receptor delta (Homo sapiens) (UniProt Q03181); assay: qHTS assay to identify small molecule agonists of the peroxisome proliferator-activated receptor delta (PPARd) signaling pathway (AID 743212; calls by dose curve)
Method in brief: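 Beta-lactamase reporter read by fluorescence (LiveBLAzer B/G FRET, 2 h, room temperature). Test agents, in DMSO, incubated at 37 C with PPARd-bla HEK293H cells.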

[16] = target: Peroxisome proliferator-activated receptor delta (Homo sapiens) (UniProt Q03181); assay: qHTS assay to identify small molecule antagonists of the peroxisome proliferator-activated receptor delta (PPARd) signaling pathway (AID 743215; active means well fitted inhibition curve with a large enough effect in the signal ratio in the repeat runs, not every such curve was filed as active; the % refers to the signal ratio;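 further: cells stimulated with agonist L165041 at 300 nM final during compound exposure; series mostly up to about 62 µM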)
Method in brief: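 Screen format: qHTS, antagonist mode. HEK293H PPARd-bla cells received compound and 300 nM L165041 (final), 17 h, 37 C. Beta-lactamase detected via FRET substrate fluorescence, 2 h, room temperature.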

[17] = target: Bile acid receptor (Homo sapiens) (UniProt Q96RI1); assay: qHTS assay to identify small molecule antagonists of the farnesoid-X-receptor (FXR) signaling pathway (AID 743217; active means well fitted inhibition curve with a large enough effect in the signal ratio in the repeat runs, not every such curve was filed as active; the % refers to the signal ratio)
Method in brief: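 Quantitative HTS, beta-lactamase reporter format: FXR-UAS-bla HEK 293T cells co-treated 16 h at 37 °C with compounds and 50 uM final chenodeoxycholic acid, then read by B/G FRET fluorescence.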

[18] = target: Bile acid receptor (Homo sapiens) (UniProt Q96RI1); assay: qHTS assay to identify small molecule agonists of the farnesoid-X-receptor (FXR) signaling pathway (AID 743220; active means well fitted activation curve with a large enough effect in the signal ratio in the repeat runs, not every such curve was filed as active; the % refers to the signal ratio)
Method in brief: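 FXR-UAS-bla HEK 293T cells carrying a UAS-driven beta-lactamase reporter were plated for 5 h at 37C/5% CO2, then exposed to DMSO-dissolved Tox21 10K compounds for 16 h at 37C. A LiveBLAzer B/G FRET substrate was loaded for 2 h at room temperature before fluorescence reading.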

[19] = target: Vitamin D3 receptor (Homo sapiens) (UniProt P11473); assay: qHTS assay to identify small molecule agonists of the vitamin D receptor (VDR) signaling pathway (AID 743222; calls by dose curve)
Method in brief: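 Using LiveBLAzer B/G FRET detection, agonism was scored in VDR-bla cells exposed overnight (16 h, 37C) to DMSO-dissolved compounds; substrate incubation was 2 h at room temperature.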

[20] = target: Vitamin D3 receptor (Homo sapiens) (UniProt P11473); assay: qHTS assay to identify small molecule antagonists of the vitamin D receptor (VDR) signaling pathway (AID 743223; active means well fitted inhibition curve with a large enough effect in the signal ratio in the repeat runs, not every such curve was filed as active; the % refers to the signal ratio)
Method in brief: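 Beta-lactamase reporter read-out: FRET substrate fluorescence after 2 h at room temperature, following 16 h exposure of VDR-bla cells to test compound plus 3 nM (final) 1alpha,25-dihydroxyvitamin D3 agonist at 37C.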

Peroxisome proliferator-activated receptor gamma (Homo sapiens), sequence (P37231 whole entry, looked up): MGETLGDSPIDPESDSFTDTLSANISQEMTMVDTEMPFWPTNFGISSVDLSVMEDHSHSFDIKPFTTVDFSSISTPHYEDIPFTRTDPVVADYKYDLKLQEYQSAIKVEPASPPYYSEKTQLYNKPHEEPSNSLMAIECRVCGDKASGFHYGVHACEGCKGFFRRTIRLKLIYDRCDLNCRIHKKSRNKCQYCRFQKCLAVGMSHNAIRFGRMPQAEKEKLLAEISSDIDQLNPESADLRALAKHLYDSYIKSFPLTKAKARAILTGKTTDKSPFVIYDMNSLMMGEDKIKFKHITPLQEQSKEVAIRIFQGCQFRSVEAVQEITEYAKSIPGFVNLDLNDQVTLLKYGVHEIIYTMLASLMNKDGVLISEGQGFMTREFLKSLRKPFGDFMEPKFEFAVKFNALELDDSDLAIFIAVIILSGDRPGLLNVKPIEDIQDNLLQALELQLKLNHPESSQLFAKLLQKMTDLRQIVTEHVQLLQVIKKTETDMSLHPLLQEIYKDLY
Vitamin D3 receptor (Homo sapiens), sequence (P11473 whole entry, looked up): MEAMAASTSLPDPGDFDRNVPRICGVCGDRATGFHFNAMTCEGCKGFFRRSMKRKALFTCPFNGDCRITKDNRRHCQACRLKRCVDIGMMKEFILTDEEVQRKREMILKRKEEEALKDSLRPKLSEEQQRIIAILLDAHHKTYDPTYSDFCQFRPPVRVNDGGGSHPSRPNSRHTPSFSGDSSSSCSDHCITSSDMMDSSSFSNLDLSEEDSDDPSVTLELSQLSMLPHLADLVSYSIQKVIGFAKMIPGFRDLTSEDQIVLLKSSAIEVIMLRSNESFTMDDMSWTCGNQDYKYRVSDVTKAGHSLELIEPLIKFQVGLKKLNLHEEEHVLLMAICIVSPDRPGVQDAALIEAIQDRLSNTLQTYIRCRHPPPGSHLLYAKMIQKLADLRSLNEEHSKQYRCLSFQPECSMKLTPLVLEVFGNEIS
Bile acid receptor (Homo sapiens), sequence (Q96RI1 whole entry, looked up): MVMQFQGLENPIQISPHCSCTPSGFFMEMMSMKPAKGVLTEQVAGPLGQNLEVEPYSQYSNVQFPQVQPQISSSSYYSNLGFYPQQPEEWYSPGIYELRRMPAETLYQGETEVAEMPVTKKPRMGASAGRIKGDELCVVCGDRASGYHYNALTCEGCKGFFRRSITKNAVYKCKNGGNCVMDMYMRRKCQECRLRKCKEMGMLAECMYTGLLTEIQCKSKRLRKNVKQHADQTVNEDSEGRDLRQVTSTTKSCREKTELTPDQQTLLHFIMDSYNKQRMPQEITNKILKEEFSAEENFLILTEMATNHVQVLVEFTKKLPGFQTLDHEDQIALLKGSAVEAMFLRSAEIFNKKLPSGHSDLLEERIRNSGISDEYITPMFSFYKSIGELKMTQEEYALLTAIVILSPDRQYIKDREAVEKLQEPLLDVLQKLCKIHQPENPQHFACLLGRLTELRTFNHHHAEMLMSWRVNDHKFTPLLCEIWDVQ
Aryl hydrocarbon receptor (Homo sapiens), sequence (P35869 whole entry, looked up): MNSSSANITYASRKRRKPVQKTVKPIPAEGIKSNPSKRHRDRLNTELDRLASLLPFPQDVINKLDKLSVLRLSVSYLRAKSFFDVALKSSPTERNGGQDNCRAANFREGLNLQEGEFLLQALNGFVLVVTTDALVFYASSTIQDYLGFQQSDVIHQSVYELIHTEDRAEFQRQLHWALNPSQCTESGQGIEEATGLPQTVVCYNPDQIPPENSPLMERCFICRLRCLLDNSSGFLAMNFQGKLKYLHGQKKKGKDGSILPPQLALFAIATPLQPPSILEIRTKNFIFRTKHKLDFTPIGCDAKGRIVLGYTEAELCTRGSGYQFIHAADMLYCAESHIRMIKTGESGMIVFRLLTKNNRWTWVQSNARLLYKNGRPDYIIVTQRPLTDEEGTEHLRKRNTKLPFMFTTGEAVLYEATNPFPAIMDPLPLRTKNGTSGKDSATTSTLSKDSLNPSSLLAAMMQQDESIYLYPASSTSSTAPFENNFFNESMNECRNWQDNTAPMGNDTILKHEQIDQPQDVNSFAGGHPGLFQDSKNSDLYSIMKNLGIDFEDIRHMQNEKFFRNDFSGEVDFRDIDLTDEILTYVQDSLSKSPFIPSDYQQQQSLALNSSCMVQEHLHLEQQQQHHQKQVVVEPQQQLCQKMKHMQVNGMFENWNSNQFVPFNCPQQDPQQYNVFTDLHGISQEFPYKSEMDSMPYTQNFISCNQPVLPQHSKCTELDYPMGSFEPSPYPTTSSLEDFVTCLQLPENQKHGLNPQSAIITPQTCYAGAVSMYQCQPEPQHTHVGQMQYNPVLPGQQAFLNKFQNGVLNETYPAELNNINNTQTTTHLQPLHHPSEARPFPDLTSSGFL
Peroxisome proliferator-activated receptor delta (Homo sapiens), sequence (Q03181 whole entry, looked up): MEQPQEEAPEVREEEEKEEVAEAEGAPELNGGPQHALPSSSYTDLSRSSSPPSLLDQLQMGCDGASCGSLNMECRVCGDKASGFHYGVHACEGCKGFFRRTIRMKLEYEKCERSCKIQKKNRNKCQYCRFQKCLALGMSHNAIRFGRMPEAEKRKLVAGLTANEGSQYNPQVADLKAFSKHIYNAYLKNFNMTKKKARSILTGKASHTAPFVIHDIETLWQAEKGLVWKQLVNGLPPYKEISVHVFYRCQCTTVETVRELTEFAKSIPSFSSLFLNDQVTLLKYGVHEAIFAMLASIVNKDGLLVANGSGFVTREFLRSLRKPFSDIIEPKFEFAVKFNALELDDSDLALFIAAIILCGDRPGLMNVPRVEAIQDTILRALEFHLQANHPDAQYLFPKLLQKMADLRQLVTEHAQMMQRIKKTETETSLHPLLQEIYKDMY

Compound | Potency [1] | Potency [2] | outcome [3] | outcome [4] | Potency [5] | outcome [6] | Potency [7] | Potency [8] | Potency [9] | Potency [10] | outcome [11] | Potency [12] | Potency [13] | Potency [14] | outcome [15] | outcome [16] | outcome [17] | outcome [18] | outcome [19] | outcome [20]
COC(C)(C)CCCC(C)C/C=C/C(C)=C/C(=O)OC(C)C (stereo not drawn) | inactive | inactive and 60.1 µM (active) | inactive | inactive | inactive | inactive | inactive | inactive | inactive | inactive | inactive | inactive | inactive |  |  |  |  |  |  | 
OC[C@@H](O)[C@H]1O[C@@H]2O[C@H](C(Cl)(Cl)Cl)O[C@@H]2[C@H]1O | inactive | inactive |  | inactive | inactive | inactive | inactive | inactive | inactive | inactive | inactive | inactive | inactive | inactive | inactive | inactive |  |  |  | 
CSc1nnc(C(C)(C)C)c(=O)n1N |  |  | inactive |  |  | inactive | inactive | inactive | inactive | inactive | inactive | inactive | inactive | inactive | inactive | inactive | inactive | inactive | inactive | inactive
CNC(=O)O/N=C/C(C)(C)S(C)=O (stereo not drawn) | inactive |  | inactive | inactive | inactive | inactive | inactive | inactive | inactive | inactive | inactive | inactive | inactive | inactive | inactive | inactive | inactive | inactive | inactive | inactive
[N-]=[N+]=CC(=O)OC[C@H](N)C(=O)O |  |  |  |  |  | inactive | inactive | inactive | inactive | inactive | inactive | inactive | inactive |  | inactive | inactive | inactive | inactive | inactive | inactive
C/C=C/c1ccc2c(c1)OCO2 | inactive |  | inactive | inactive |  | inactive | inactive | inactive | inactive | inactive | inactive | inactive | inactive | inactive |  |  |  |  | inactive | inactive
Cc1cccc(N)c1 | inactive |  | inactive | inactive | inactive | inactive | inactive | inactive | inactive | inactive | inactive | inactive | inactive | inactive | inactive | inactive |  |  | inactive | inactive
C[C@]12CC[C@H](O)CC1=CC[C@@H]1[C@@H]2CC[C@]2(C)C(=O)CC[C@@H]12 | inactive | inactive |  | inactive |  | inactive |  | inactive | inactive | inactive | inactive | inactive | inactive | inactive | inactive |  |  |  |  | 
Nc1cc(Cl)cc(Cl)c1 | inactive | inactive |  | inactive |  | inactive | inactive | inactive | inactive | inactive | inactive | inactive | inactive | inactive | inactive | inactive | inactive | inactive | inactive | inactive
CN(C)CCC#N | inactive |  | inactive | inactive | inactive | inactive | inactive | inactive | inactive | inactive | inactive | inactive | inactive | inactive | inactive | inactive |  |  | inactive | inactive
O=C(O)C(Br)Br | inactive |  | inactive | inactive | inactive | inactive | 86.3 nM (active) | inactive | inactive | inactive | inactive | inactive | inactive | inactive |  |  | inactive | inactive | inactive | inactive
Cc1ccccc1N | inactive | inactive |  |  |  | inactive | inactive | inactive | inactive | inactive | inactive | inactive | inactive | inactive | inactive | inactive |  |  |  | 
CNCC(O)c1ccc(O)cc1 (stereo not drawn) | inactive | inactive |  | inactive | inactive | inactive |  | inactive | inactive | inactive | inactive | inactive | inactive | inactive | inactive |  | inactive | inactive | inactive | inactive
Clc1cnc(Oc2ccc(Oc3ncc(Cl)cc3Cl)cc2)c(Cl)c1 | inactive | inactive |  | inactive |  | inactive |  | inactive | inactive | inactive | inactive |  | inactive | inactive | inactive | inactive | inactive | inactive | inactive | inactive
CN1C(=O)CCS(=O)(=O)C1c1ccc(Cl)cc1 (stereo not drawn) | inactive | inactive |  |  |  | inactive | inactive | inactive | inactive | inactive | inactive | inactive | inactive | inactive | inactive | inactive |  |  | inactive | inactive
Nc1ccc(N)cc1 | inactive and 54.7 µM (active) and 43.3 µM (active) |  |  | inactive | inactive | inactive | 8.67 µM (active) and 10.6 µM (active) | inactive | inactive | inactive | inactive | inactive | inactive |  |  |  | inactive | inactive | inactive | inactive
